Laboratory results taken from PubChem BioAssay (NCATS).
Where “and” joins values, the source holds several entries; their conditions need not be identical. Equal entries are not always repeated. Records with an inconclusive call do not appear. Calls of active or inactive are those of the source. Unless noted, calls follow the shape of the dose curve; as a rule, active = well fitted curve in the direction sought with a large enough effect; inconclusive = small, poorly fitted or top-dose-only effect, or another doubt; inactive = no such curve, though single readings can be large; an effect the other way counts as inactive or inconclusive.

Assays:
[1] = target: Retinoic acid receptor RXR-alpha (Homo sapiens) (UniProt P19793); assay: qHTS assay for small molecule antagonists of retinoid X receptor alpha signaling (AID 588546; active = well fitted inhibition curve with a large enough effect in the signal ratio, with a control signal flat, not every such curve was filed as active; the % refers to the signal ratio;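 also: cells stimulated with 9-cis-retinoic acid as agonist; % is scaled to controls: 0 for no effect and ±100 for the full control effect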); details: HEK293T RXRa-UAS-bla, beta-lactamase ratio, antagonist mode
Sequence of Retinoic acid receptor RXR-alpha (Homo sapiens) (P19793 whole entry, looked up): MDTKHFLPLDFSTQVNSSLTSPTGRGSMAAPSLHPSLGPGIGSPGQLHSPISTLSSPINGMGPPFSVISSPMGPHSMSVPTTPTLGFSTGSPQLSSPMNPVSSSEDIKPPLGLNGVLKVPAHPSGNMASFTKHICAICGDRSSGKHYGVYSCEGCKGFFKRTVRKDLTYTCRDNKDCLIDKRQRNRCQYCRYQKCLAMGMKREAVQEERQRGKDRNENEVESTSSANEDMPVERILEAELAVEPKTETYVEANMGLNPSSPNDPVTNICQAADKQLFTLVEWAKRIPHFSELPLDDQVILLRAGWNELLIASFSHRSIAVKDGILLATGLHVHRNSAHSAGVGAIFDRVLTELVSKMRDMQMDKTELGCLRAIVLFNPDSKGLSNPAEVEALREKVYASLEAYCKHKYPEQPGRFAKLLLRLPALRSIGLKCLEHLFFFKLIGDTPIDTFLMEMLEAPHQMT
Method in brief: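 Beta-lactamase reporter inhibition, read as CCF4 fluorescence ratio (ex 405, em 460/530 nm) after 2 h at RT. HEK293T UAS-bla cells, 2500/well, were stimulated with 9-cis-RA at 500 or 100 nM final alongside test compound for 18 h at 37 C.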

[2] = target: Thyroid hormone receptor beta (Homo sapiens) (UniProt P10828); assay: qHTS assay for small molecule antagonists of thyroid hormone receptor beta signaling (AID 588547; active = well fitted inhibition curve with a large enough effect in the signal ratio, with a control signal flat, not every such curve was filed as active; the % refers to the signal ratio;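 also: cells stimulated with 0.4 nM T3 agonist during compound exposure; series mostly up to about 77 µM; % is scaled to controls: 0 for no effect and ±100 for the full control effect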); details: TR-UAS-bla HEK293, beta-lactamase ratio, antagonist mode, 18 h
Sequence of Thyroid hormone receptor beta (Homo sapiens) (P10828 whole entry, looked up): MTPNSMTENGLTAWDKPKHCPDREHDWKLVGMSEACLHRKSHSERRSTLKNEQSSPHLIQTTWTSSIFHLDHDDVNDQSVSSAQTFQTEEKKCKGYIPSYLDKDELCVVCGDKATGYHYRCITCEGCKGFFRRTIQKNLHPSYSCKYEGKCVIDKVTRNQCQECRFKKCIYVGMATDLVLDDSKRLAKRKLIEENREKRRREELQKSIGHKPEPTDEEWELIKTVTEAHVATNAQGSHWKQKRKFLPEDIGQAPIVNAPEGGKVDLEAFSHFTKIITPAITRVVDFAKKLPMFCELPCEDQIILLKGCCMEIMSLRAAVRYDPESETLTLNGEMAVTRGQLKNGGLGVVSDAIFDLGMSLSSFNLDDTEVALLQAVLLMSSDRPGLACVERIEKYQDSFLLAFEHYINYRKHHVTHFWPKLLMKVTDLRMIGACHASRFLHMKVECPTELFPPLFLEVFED
Method in brief: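 Inhibition of T3-driven (0.4nM final) beta-lactamase reporter activity was measured over 0.59 nM to 92 uM compound after 18 h at 37 C. The cells were GripTite HEK293 TR-UAS-bla in charcoal/dextran-stripped serum, with CCF4 ratio read-out and IC50 from Hill fits.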

[3] = target: Voltage-gated inwardly rectifying potassium channel KCNH2 (Homo sapiens) (UniProt Q12809); assay: qHTS Assay for Small Molecule Inhibitors of the Human hERG Channel Activity (AID 588834);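 also: top concentration of the series differs between compounds; % is scaled to controls: 0 for no effect and ±100 for the full control effect; lower thallium flux fluorescence means stronger hERG block; nearly all actives have a fitted effect of over 50% in size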
Sequence of Voltage-gated inwardly rectifying potassium channel KCNH2 (Homo sapiens) (Q12809 whole entry, looked up): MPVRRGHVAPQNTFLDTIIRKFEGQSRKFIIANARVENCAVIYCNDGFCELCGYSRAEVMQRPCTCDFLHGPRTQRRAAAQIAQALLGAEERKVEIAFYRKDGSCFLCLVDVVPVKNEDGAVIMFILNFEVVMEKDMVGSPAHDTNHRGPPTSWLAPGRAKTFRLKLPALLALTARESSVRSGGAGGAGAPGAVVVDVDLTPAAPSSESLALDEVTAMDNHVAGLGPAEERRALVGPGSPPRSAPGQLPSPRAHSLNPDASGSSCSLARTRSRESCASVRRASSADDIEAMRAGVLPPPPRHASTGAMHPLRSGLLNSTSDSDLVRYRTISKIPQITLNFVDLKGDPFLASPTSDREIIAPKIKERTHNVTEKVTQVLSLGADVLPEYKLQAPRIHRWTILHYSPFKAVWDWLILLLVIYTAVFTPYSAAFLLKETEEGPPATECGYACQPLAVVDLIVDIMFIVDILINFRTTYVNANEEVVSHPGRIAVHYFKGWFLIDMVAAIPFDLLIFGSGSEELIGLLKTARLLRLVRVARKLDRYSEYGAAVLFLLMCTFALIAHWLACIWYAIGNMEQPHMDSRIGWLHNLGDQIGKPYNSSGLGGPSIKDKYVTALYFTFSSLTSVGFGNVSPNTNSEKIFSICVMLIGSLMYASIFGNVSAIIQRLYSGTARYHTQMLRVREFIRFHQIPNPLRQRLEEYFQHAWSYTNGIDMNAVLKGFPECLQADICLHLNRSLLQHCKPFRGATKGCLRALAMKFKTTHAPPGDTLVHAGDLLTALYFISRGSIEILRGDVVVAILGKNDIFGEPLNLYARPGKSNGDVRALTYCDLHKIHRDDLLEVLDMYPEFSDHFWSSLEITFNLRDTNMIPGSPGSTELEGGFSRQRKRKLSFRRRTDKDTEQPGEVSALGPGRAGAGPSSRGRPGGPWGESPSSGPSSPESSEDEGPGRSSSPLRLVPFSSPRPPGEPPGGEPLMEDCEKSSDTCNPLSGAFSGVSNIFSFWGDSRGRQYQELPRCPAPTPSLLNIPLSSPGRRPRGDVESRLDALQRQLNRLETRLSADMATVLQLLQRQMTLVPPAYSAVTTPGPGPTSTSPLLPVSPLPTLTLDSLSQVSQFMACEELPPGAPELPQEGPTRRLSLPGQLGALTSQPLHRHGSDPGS
Method in brief: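 hERG block measured as reduced thallium-dye (FluxOR) fluorescence after stimulation buffer addition, read over 2 min. Cells were hERG-BacMam-transduced U2OS exposed to compound ~10 min […]; concentration-response fitted with Hill equation for AC50.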

[4] = qHTS assay for small molecule agonists of the antioxidant response element (ARE) signaling pathway (AID 651741; active = well fitted activation curve with a large enough effect in the signal ratio; the % refers to the signal ratio; also: potency is read from the fitted curve at half-maximal effect)
Method in brief: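 Beta-lactamase reporter under ARE control in HepG2 cells, 2,000 per well, was induced by 16 h compound treatment at 37 C. Read-out was fluorescence from LiveBLAzer B/G FRET substrate after 2 h at room temperature.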

[5] = qHTS assay for small molecule activators of the p53 signaling pathway (AID 651743; active = well fitted activation curve with a large enough effect in the signal ratio, not every such curve was filed as active; the % refers to the signal ratio; also: potency is read from the fitted curve at half-maximal effect); details: HCT-116 p53RE-bla, beta-lactamase FRET ratio, 16 h; activation: active compounds read high
Method in brief: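 After 16 hours compound treatment at 37 C, HCT-116 cells stably expressing p53RE-driven beta-lactamase were loaded with LiveBLAzer B/G FRET substrate for 2 hours at room temperature. Fluorescence intensity served as the p53 activation read-out.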

[6] = qHTS assay for small molecule activators of the nuclear factor-kappa B (NF-kB) signaling pathway (AID 651749; active = well fitted activation curve with a large enough effect in the signal ratio; the % refers to the signal ratio; also: series mostly up to about 77 µM; % of control where 0% means no effect); details: NF-kB-bla ME-180 cells, beta-lactamase FRET ratio, 16 h; activation: active compounds read high
Method in brief: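 Activation measured after 16 hr compound treatment at 37C, 5% CO2, of 2,000 ME-180 cells/well stably expressing an NF-kB response element–driven beta-lactamase reporter, via FRET-disruption fluorescence.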

[7] = qHTS assay for small molecule disruptors of the mitochondrial membrane potential - 1 hr assay (AID 651754; calls by dose curve; also: potency is read from the fitted curve at half-maximal effect; nearly all actives have a fitted effect of over 35% in size)
Method in brief: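 Mitochondrial potential in living HepG2 cells after 1 hr compound treatment at 37C was read with Mito-MPS dye added for a further 30 min. Red aggregate and green monomer fluorescence were measured; loss of potential leaves dye as cytoplasmic monomers.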

[8] = qHTS assay for small molecule disruptors of the mitochondrial membrane potential - 5 hr assay (AID 651755; calls by dose curve; also: potency is read from the fitted curve at half-maximal effect; nearly all actives have a fitted effect of over 40% in size)
Method in brief: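 Membrane-potential dye readout: red aggregate (540 ex/590 em) versus green monomer (490 ex/535 em) fluorescence after 30 min dye loading, following 5 hr compound exposure at 37C of overnight-plated HepG2 cells.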

[9] = target: Tumor necrosis factor (Homo sapiens) (UniProt P01375); assay: qHTS assay to identify small molecules that stimulate Tumor Necrosis Factor-alpha (TNF-alpha) secretion (AID 651757; active = well fitted curve in the direction sought with a large enough effect in the signal ratio; the % refers to the signal ratio; also: 0% is about no effect)
Sequence of Tumor necrosis factor (Homo sapiens) (P01375 whole entry, looked up): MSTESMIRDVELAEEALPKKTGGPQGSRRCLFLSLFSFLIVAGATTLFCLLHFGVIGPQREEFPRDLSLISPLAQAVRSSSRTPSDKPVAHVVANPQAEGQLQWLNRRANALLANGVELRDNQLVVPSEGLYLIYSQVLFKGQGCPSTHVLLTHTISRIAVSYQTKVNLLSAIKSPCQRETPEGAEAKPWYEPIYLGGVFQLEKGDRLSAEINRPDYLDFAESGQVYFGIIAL
Method in brief: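 Secreted TNF-alpha quantified by TR-FRET sandwich of two labeled anti-TNF-alpha antibodies, incubated 3 hr at room temperature. Preceded by 17 hr, 37 C compound treatment of THP-1 cells at 3000 cells/well.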

[10] = qHTS assay for environmental chemicals that activate the Aryl hydrocarbon Receptor (AhR) signaling pathway (AID 651777); details: 1A2-DRE human hepatoma cells, luciferase, 24 h; activation: active compounds read high; also: potency is read from the fitted curve at half-maximal effect; nearly all actives have a fitted effect of over 15% in size
Method in brief: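 1A2-DRE human hepatoma reporter line; 1,200 cells/well; cmpd or DMSO 24 h, 37 C/5% CO2; One-Glo 30 min RT; luciferase lum.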

[11] = target: Peroxisome proliferator-activated receptor alpha (Homo sapiens) (UniProt Q07869); assay: qHTS assay for small molecule agonists of the peroxisome proliferator-activated receptor alpha (PPARalpha) signaling pathway (AID 651778); details: PathHunter PPARalpha complementation, chemiluminescence, 6 h; active compounds read high; also: % of control where 0% means no effect
Sequence of Peroxisome proliferator-activated receptor alpha (Homo sapiens) (Q07869 whole entry, looked up): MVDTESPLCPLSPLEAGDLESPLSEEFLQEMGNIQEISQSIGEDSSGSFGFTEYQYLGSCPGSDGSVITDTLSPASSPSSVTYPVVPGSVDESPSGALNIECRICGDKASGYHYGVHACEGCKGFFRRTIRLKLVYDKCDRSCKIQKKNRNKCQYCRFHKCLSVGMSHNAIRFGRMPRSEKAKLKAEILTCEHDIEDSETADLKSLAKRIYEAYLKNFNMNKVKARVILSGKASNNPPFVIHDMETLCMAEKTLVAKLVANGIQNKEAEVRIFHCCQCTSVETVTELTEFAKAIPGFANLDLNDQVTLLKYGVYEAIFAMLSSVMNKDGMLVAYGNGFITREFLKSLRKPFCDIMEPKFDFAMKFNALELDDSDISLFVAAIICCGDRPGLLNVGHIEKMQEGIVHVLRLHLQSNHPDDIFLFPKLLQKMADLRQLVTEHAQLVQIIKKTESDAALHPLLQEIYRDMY
Method in brief: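 Chemiluminescence from complemented enzyme reported PPARalpha activation in cells after 6 hr of compound treatment at 37 C. The detection reagent was incubated for 60 min at room temperature, and compounds were scored as agonists.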

[12] = target: Nuclear receptor ROR-gamma (Homo sapiens) (UniProt P51449); assay: qHTS assay for small molecule antagonists of the retinoid-related orphan receptor gamma (ROR-gamma) signaling pathway (AID 651802); also: potency is read from the fitted curve at half-maximal effect; nearly all actives have a fitted effect of over 60% in size
Sequence of Nuclear receptor ROR-gamma (Homo sapiens) (P51449 whole entry, looked up): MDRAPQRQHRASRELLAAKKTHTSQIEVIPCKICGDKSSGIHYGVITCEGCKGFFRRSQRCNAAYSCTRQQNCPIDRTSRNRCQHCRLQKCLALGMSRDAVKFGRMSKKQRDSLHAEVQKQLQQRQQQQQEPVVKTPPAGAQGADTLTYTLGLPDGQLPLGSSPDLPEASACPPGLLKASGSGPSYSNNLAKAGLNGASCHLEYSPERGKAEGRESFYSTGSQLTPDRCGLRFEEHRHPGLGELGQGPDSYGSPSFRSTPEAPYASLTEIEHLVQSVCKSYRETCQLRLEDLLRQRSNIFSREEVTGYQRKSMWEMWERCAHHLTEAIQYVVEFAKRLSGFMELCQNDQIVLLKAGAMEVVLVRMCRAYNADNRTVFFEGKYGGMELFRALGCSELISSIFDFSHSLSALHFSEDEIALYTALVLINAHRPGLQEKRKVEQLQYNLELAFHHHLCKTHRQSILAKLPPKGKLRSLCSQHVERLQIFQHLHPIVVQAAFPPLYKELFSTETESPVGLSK
Method in brief: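 Luminescence (One-Glo, 30 min RT) measured 16 h after compound addition and doxycycline induction at 37C. Reporter: RORE-luciferase under TET-inducible ROR-gamma in CHO cells.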

[13] = qHTS assay for small molecule agonists of the antioxidant response element (ARE) signaling pathway measured by Nrf2-dependant transcriptional activity (AID 720636; active = well fitted curve in the direction sought with a large enough effect in the repeat runs; an effect the other way counts as inactive or inconclusive;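 also: HepG2 cells with an ARE-driven luciferase reporter; % of control where 0% means no effect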)
Method in brief: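 Cells: ARE-luc HepG2 with Nrf2-responsive luciferase. Medium contained 1% dialyzed FBS. Compound exposure lasted 16 hr at 37 C and 5% CO2, followed by ONE-Glo luciferase detection.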

[14] = qHTS assay for small molecule antagonists of the retinoid-related orphan receptor gamma (ROR-gamma) signaling pathway - cell viability counter screen (AID 720652; active = well fitted curve in the direction sought with a large enough effect in the repeat runs; an effect the other way counts as inactive or inconclusive;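 also: CHO reporter cells with doxycycline-induced ROR-gamma expression; series mostly up to about 92 µM; compound exposure lasted 16 hr before ATP read; % is scaled to controls: 0 for no effect and ±100 for the full control effect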)
Method in brief: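 Cytotoxicity counter screen: intracellular ATP (CellTiter-Glo luminescence) measured in the doxycycline-induced CHO RORE-luciferase reporter line after 16 hr compound exposure at 37 C, 5% CO2.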

[15] = qHTS assay for small molecule agonists of the antioxidant response element (ARE) signaling pathway measured by Nrf2-dependant transcriptional activity - cell viability counter screen (AID 720653; active = well fitted curve in the direction sought with a large enough effect in the repeat runs; an effect the other way counts as inactive or inconclusive; also: % is scaled to controls: 0 for no effect and ±100 for the full control effect); details: ARE-bla HepG2 viability, CellTiter-Glo ATP luminescence, 16 h; max response: active compounds read low
Method in brief: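 Cytotoxicity counter screen: intracellular ATP quantified by CellTiter-Glo luminescence in the same ARE-bla HepG2 plates, after 16 h compound exposure and a 2 h beta-lactamase substrate step.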

[16] = qHTS assay for cell viability of HEK293 cells (AID 743288); details: ATP luminescence (CellTiter-Glo), 18 h; max response: active compounds read low; also: % is scaled to controls: 0 for no effect and ±100 for the full control effect; nearly all actives have a fitted effect of over 50% in size
Method in brief: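 Readout is luciferase-coupled ATP content (CellTiter-Glo luminescence, 30 min room temperature) as a measure of metabolically competent cells. Parental HEK293 cells were plated 5 h or more before compound addition, then treated 18 h at 37 C.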

[17] = qHTS assay for cell viability of the p53RE-bla HCT-116 cell line (AID 743292); also: % is scaled to controls: 0 for no effect and ±100 for the full control effect; nearly all actives have a fitted effect of over 55% in size
Method in brief: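 HCT-116 p53RE-bla cells seeded 4,000/well; 5 h at 37 C; compound (DMSO) added; 16 h at 37 C; CellTiter-Glo added, 30 min RT; luminescence read.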

Furin (Homo sapiens) = Furin (Homo sapiens) (UniProt P09958); assay: Furin counterscreen qHTS for Zika virus inhibitors (AID 1347149);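 also: purified recombinant full-length human furin enzyme at 5 nM; fluorescence gain from furin cutting a BOC-RVRR-AMC peptide substrate over 15 min; top concentration of the series differs between compounds; plate controls were no-inhibitor control for no effect and no-enzyme control for full effect; nearly all actives have a fitted effect of over 70% in size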
Sequence of Furin (Homo sapiens) (P09958 whole entry, looked up): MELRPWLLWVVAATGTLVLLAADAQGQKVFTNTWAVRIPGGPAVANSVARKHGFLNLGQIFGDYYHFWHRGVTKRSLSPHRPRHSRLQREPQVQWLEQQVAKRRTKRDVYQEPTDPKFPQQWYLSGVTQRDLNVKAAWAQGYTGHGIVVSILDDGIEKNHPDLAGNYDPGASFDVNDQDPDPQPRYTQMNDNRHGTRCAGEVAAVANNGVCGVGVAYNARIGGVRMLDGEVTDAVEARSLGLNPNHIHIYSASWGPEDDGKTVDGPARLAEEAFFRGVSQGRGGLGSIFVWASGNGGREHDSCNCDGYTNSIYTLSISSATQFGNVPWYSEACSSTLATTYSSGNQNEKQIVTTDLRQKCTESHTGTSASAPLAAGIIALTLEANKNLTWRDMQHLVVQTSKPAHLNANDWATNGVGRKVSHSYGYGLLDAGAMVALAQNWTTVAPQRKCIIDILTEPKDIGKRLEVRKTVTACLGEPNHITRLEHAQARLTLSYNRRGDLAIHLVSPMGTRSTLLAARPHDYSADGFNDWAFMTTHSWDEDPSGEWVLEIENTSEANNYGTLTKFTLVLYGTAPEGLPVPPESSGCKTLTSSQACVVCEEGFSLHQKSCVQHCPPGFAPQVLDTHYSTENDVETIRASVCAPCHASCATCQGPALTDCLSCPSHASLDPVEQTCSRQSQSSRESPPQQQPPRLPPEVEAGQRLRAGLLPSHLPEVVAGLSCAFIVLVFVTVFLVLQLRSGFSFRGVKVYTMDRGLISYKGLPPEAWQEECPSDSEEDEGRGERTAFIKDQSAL
Method in brief: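 Counterscreen measures cleavage of 2 microM BOC-RVRR-AMC, below its ~15 microM Km, by 5 nM full-length human furin at pH 7.0 after a 15-min compound preincubation. Inhibition derives from the 15-min fluorescence increase at 37C.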

[18] = Confirmatory screen GU Rhodamine qHTS for Zika virus inhibitors qHTS (AID 1347157); also: potency is read from the fitted curve at half-maximal effect; nearly all actives have a fitted effect of over 70% in size
Method in brief: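 A qHTS format was used, with compound concentrations ranging up to 114 microM. Each compound was preincubated with 25 nM NS2B-NS3 protease, and the substrate was then added at 1.5 microM. Curves were fitted with a 4-parameter Hill model.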

[19] = ZIKV-mCherry secondary qHTS for Zika virus inhibitors (AID 1347158); details: Vero cells, ZIKV-mCherry infection imaging, 48-72 h; also: potency is read from the fitted curve at half-maximal effect
Method in brief: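 Percent infection is the share of Hoechst-identified Vero nuclei with mCherry signal above 450 RFU (3 SD over negative controls). Cells were infected with recombinant ZIKV-mCherry at MOI 1 after compound addition and imaged 48–72 h later.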

[20] = Confirmatory screen NINDS Rhodamine qHTS for Zika virus inhibitors (AID 1347161); also: potency is read from the fitted curve at half-maximal effect; nearly all actives have a fitted effect of over 60% in size
Method in brief: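 qHTS dose-response: 25 nM linked protease, pH 8.0 Tris/Tween buffer, cpd titration, 15 min RT preinc, 1.5 microM Rhod110 peptide, 15 min reaction (~15% conversion), Ex480/Em540; 4-parameter Hill fit.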

[21] = test system: Zika virus NS2B-NS3 protease (linked); assay: 384 well plate NINDS AMC confirmatory qHTS for Zika virus inhibitors (AID 1347163); details: Recombinant NS2B-NS3 protease, Ac-VKTGKR-AMC fluorescence; also: potency is read from the fitted curve at half-maximal effect; nearly all actives have a fitted effect of over 50% in size
Method in brief: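 Fluorescence at 355/460 nm was read after 25 minutes of cleavage of 30 microM Ac-VKTGKR-AMC at room temperature, in the dark. Before substrate addition, compounds (up to 1 mM final) sat ~15 minutes with 5, 30 or 60 nM linked protease. Signals were normalized to no-enzyme and no-inhibitor wells.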

[22] = test system: Zika virus NS2B-NS3 protease (linked construct); assay: 384 well plate NINDS Rhodamine confirmatory qHTS for Zika virus inhibitors (AID 1347164);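 also: fluorescence from protease cleavage of Ac-LKRR-rhodamine 110 substrate; potency is read from the fitted curve at half-maximal effect; nearly all actives have a fitted effect of over 65% in size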
Method in brief: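 Fluorescence at 485/538 nm was measured 25 minutes after adding 10 microM Ac-LKRR-Rd substrate, in the dark at room temperature. The protease (5, 30 or 60 nM final) had been preincubated ~15 minutes with compound; aprotinin as control.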

[23] = target: Nuclear receptor subfamily 1 group I member 2 (Rattus norvegicus) (UniProt Q9R1A7); assay: qHTS assay for small molecule activators of the rat pregnane X receptor (rPXR) signaling pathway (AID 651751; call rule not given here; also: 0% is about no effect); details: rPXR reporter cells, luciferase (One-Glo), 24 h
Sequence of Nuclear receptor subfamily 1 group I member 2 (Rattus norvegicus) (Q9R1A7 whole entry, looked up): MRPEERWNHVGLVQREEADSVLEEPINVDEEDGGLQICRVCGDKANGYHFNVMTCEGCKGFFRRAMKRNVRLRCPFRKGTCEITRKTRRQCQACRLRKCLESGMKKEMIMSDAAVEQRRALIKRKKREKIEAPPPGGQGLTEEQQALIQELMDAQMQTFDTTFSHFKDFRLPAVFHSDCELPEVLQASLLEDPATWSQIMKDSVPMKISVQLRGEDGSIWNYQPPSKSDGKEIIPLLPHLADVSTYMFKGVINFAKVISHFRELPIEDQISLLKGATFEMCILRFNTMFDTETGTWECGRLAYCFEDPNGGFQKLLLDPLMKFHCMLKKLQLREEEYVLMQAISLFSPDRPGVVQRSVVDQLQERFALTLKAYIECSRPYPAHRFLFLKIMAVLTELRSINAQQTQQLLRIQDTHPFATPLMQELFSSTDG

Oc1c(Cl)c(Cl)c(Cl)c(Cl)c1Cl
inactive: max response [1] 12.8% and -17.7% | activity change % (negative = inhibition) [2] -4.36% | Potency [3] | activation [6] -1.59% | outcome [9] | max response [11] 18.2% and 10.1% | Potency [13] | outcome [14] | max response [15] -14.8% and -25.3% | max response [16] -15.6% and -10.7% | outcome [17] | Potency (Furin (Homo sapiens)) | max response [23] -11.9% and -10.8%
active: Potency [4] 26.6 µM and 24.3 µM | Potency [5] 22.4 µM and 39.8 µM | Potency [7] 42.2 µM | Potency [8] 42.2 µM | Potency [10] 44.7 µM and 39.8 µM | Potency [12] 16.8 µM | Potency [18] 7.08 µM | Potency [19] 11.2 µM | Potency [20] 4.47 µM | Potency [21] 355 µM | Potency [22] 70.8 µM
